What all share (details): 10 µM; exposure time: 3 h pre-incubation + 3 h imaging
Experiment [1] relates to Danio rerio larvae (5 dpf). Nature of the experiment: combined upward orientation toward moving lines (periods 7-14) minus DMSO control (percentage points); higher = more orientation with moving lines than DMSO larvae. The method in brief: (§1)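 Zebrafish larvae (wild-type, 5 dpf) were imaged every 6 s at 28.5 °C and tracked with Z-LaP Tracker after 3 h of compound exposure at 10 µM final, which continued for the 3 h of imaging. Only detections of at least 0.5 probability were kept, and larvae moving under 1% of the time were dropped. Behavioural measures are reported as the group mean minus the control mean in percentage points. Group size was 48 and control size was 844.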

Experiment [2] concerns Danio rerio larvae (5 dpf). Nature of the experiment: combined optomotor response (time in upper well half, down vs up moving lines, periods 7-14) minus DMSO control (percentage points); higher = stronger optomotor response than DMSO larvae.
Experiment [3] concerns Danio rerio larvae (5 dpf). Nature of the experiment: 1-h baseline activity (% time moving, periods 1-6) minus DMSO control (percentage points); higher = more locomotor activity than DMSO larvae. Put shortly: as §1
The subject of experiment [4] is Danio rerio larvae (5 dpf). The experiment is described as follows: startle (activity period 16 minus period 15, 20-s interval sound) minus DMSO control (percentage points); higher = stronger startle response than DMSO larvae. The method in brief:
as §1

Experiment [5] has as its system Danio rerio larvae (5 dpf). Nature of the experiment: excitability (activity period 17 minus period 16, 1-s interval sound) minus DMSO control (percentage points); higher = more acoustic excitability than DMSO larvae. Put shortly:
as §1

The subject of experiment [6] is Danio rerio larvae (5 dpf). Nature of the experiment: habituation (activity change first vs second 5 min of 1-s interval sound, period 17) minus DMSO control (percentage points); higher = larger habituation measure than DMSO larvae. Put shortly: as §1

Molecules are shown by their SMILES. Structures can show the parent of a compound that is named as a salt.

In the case of `CCOC(=O)[C@H](CCc1ccccc1)N[C@H]1CCc2ccccc2N(CC(=O)O)C1=O` [Benazepril hydrochloride], the “combined upward orientation toward moving lines” value in experiment [1] was -4.13. For the same compound, in experiment [2], the combined optomotor response stood at 5.66.
Regarding `CN(C)CCc1c[nH]c2ccc(Cn3cncn3)cc12` [Rizatriptan benzoate], in experiment [3], the 1-h baseline activity was -3.79. Also, the startle in experiment [4] was 4.04. Moreover, the excitability in experiment [5] is -0.877. The combined optomotor response in experiment [2] came out at 6.97.
On to `CCN(CC)CCNC(=O)c1c(C)[nH]c(/C=C2\C(=O)Nc3ccc(F)cc32)c1C` [Sunitinib malate], for which, in experiment [4], the startle was -2.14. Besides, in experiment [1], the “combined upward orientation toward moving lines” value is -5.61. In experiment [2], the combined optomotor response was 2.67.
As to `COC(c1ccccc1)(c1ccccc1)[C@H](Oc1nc(C)cc(C)n1)C(=O)O` [Ambrisentan], the 1-h baseline activity in experiment [3] turned out to be 0.292. Further, the “combined upward orientation toward moving lines” value in experiment [1] is -0.152. In addition, in experiment [2], the combined optomotor response worked out at 0.559.
Regarding `O=C(O)c1cc(/N=N/c2ccc(S(=O)(=O)Nc3ccccn3)cc2)ccc1O` [Sulfasalazine], the startle in experiment [4] was -1. Further, in experiment [2], the combined optomotor response turned out to be 1.33.
For the compound `CN1CC(=O)N2[C@H](c3ccc4c(c3)OCO4)c3[nH]c4ccccc4c3C[C@@H]2C1=O` [Tadalafil], in experiment [1], the “combined upward orientation toward moving lines” value is -7.35. The combined optomotor response in experiment [2] was -1.2.
Turning to `CCOc1nc2cccc(C(=O)O)c2n1Cc1ccc(-c2ccccc2-c2noc(=O)[nH]2)cc1` [Azilsartan], in experiment [4], the startle turned out to be 3.25. In addition, in experiment [2], the combined optomotor response was found to be 0.518.
On to `Cc1c(-c2ccc(O)cc2)n(Cc2ccc(OCCN3CCCCCC3)cc2)c2ccc(O)cc12` [Bazedoxifene acetate], for which, in experiment [4], the startle was -3.07. Further, the combined optomotor response in experiment [2] was -0.163.
For the compound `N[C@@H]1[C@H]2CN(c3nc4c(cc3F)c(=O)c(C(=O)O)cn4-c3ccc(F)cc3F)C[C@@H]12` [Trovafloxacin mesylate], the startle in experiment [4] was -8.4.
As for `CC/C(=C(\c1ccccc1)c1ccc(OCCN(C)C)cc1)c1ccccc1` [Tamoxifen citrate], in experiment [4], the startle is -1.09. Moreover, the combined optomotor response in experiment [2] was -10.7.
Take `Cc1ccsc1C(=CCCN1CCC[C@@H](C(=O)O)C1)c1sccc1C` [Tiagabine hydrochloride]: the “combined upward orientation toward moving lines” value in experiment [1] turned out to be 13.4. For the same compound, the habituation in experiment [6] is 6.37. Besides, the combined optomotor response in experiment [2] came to 8.29.
On to `CC(C)c1ccc2oc3nc(N)c(C(=O)O)cc3c(=O)c2c1` [Amlexanox], for which the startle in experiment [4] came out at 2.27. For the same compound, the combined optomotor response in experiment [2] stood at 4.64.
Taken in the same sequence, the figures for `Nc1nc(F)nc2c1ncn2[C@@H]1O[C@H](CO)[C@@H](O)[C@@H]1O` [Fludarabine] were 4.52 and -1.67.
On to `C[C@H]1C[C@@H]2[C@H]([C@@H](O)C[C@@]3(C)[C@H]2CC[C@]3(O)C(=O)CO)[C@@]2(C)C=CC(=O)C=C12` [Methylprednisolone], for which the 1-h baseline activity in experiment [3] is -0.716. For the same compound, in experiment [1], the “combined upward orientation toward moving lines” value was -7.43. Moreover, in experiment [2], the combined optomotor response was 8.85.
Take `CC(C)C(=O)Nc1ccc([N+](=O)[O-])c(C(F)(F)F)c1` [Flutamide]: in experiment [1], the “combined upward orientation toward moving lines” value was -15.3. Besides, in experiment [2], the combined optomotor response was -12.4.
As for `CN1CCC[C@@H]1Cc1c[nH]c2ccc(CCS(=O)(=O)c3ccccc3)cc12` [Eletriptan hydrobromide], the 1-h baseline activity in experiment [3] came to 2.42. The startle in experiment [4] came out at 0.814. Also, the combined optomotor response in experiment [2] is -0.376.
Regarding `CC(C)CN(C[C@@H](O)[C@H](Cc1ccccc1)NC(=O)O[C@H]1CO[C@H]2OCC[C@H]21)S(=O)(=O)c1ccc(N)cc1` [Darunavir], the startle in experiment [4] is -0.93.
Consider `CCCCc1nc(Cl)c(CO)n1Cc1ccc(-c2ccccc2-c2nnn[nH]2)cc1` [Losartan potassium], for which the “combined upward orientation toward moving lines” value in experiment [1] was -9.02. Further, the combined optomotor response in experiment [2] is -0.522.
As for `Clc1ccc(COC(Cn2ccnc2)c2ccc(Cl)cc2Cl)c(Cl)c1` (stereo not given) [Miconazole nitrate], in experiment [5], the excitability is -1.24. Moreover, in experiment [1], the “combined upward orientation toward moving lines” value was -3.31. In experiment [2], the combined optomotor response was -12.3.
For the compound `CC(C)N(CCCCOCC(=O)NS(C)(=O)=O)c1cnc(-c2ccccc2)c(-c2ccccc2)n1` [Selexipag], the startle in experiment [4] came out at 1.3. Also, the excitability in experiment [5] worked out at 5.98. Besides, the “combined upward orientation toward moving lines” value in experiment [1] was -4.38. In addition, the combined optomotor response in experiment [2] was determined as 4.06.
On to `CC(=O)S[C@@H]1CC2=CC(=O)CC[C@]2(C)[C@H]2CC[C@@]3(C)[C@@H](CC[C@@]34CCC(=O)O4)[C@H]12` [Spironolactone], for which the “combined upward orientation toward moving lines” value in experiment [1] was -2.59. In experiment [2], the combined optomotor response amounted to 0.523.
Take `COc1cc(Nc2c(C#N)cnc3cc(OCCCN4CCN(C)CC4)c(OC)cc23)c(Cl)cc1Cl` [Bosutinib]: in experiment [4], the startle is -0.373. In experiment [1], the “combined upward orientation toward moving lines” value was -2.87. Moreover, the combined optomotor response in experiment [2] stood at 0.386.
Regarding `Cn1nnc2c(C(N)=O)ncn2c1=O` [Temozolomide], in experiment [3], the 1-h baseline activity turned out to be 5.97. Also, the startle in experiment [4] worked out at 2.78. Also, the combined optomotor response in experiment [2] is 5.41.
Turning to `CO[C@H]1/C=C/O[C@@]2(C)Oc3c(C)c(O)c4c(O)c(c5c(nc6cc(C)ccn65)c4c3C2=O)NC(=O)/C(C)=C\C=C\[C@H](C)[C@H](O)[C@@H](C)[C@@H](O)[C@@H](C)[C@H](OC(C)=O)[C@@H]1C` [Rifaximin], the “combined upward orientation toward moving lines” value in experiment [1] was -3.95. For the same compound, in experiment [2], the combined optomotor response came to 2.32.
The corresponding values for `CC(C)(C(=O)c1cccnc1)c1cccnc1` [Metyrapone] are -5.62 and -5.86.
For `Nc1ncn([C@@H]2O[C@H](CO)[C@@H](O)[C@H]2O)c(=O)n1` [5-Azacytidine], the startle in experiment [4] is 2.79. Further, in experiment [6], the habituation was 0.429. For the same compound, the combined optomotor response in experiment [2] was determined as 3.71.
With `CN(C)CCC[C@@]1(c2ccc(F)cc2)OCc2cc(C#N)ccc21` [Escitalopram oxalate], the “combined upward orientation toward moving lines” value in experiment [1] is -1.11. Moreover, in experiment [2], the combined optomotor response was -0.7.

The values are drawn from the supplement of paper PMC9950053.
